RGS8-Gao reg: RGS8-Galphao binding modulators, primary screen, biochemical, multiplexed bead flow cytometry | 220,000 compounds, 0.34% hits | Guanine nucleotide-binding protein G(o) subunit alpha (Homo sapiens), P09471 | response (percent of control binding), % at 10 µM | actives lie on both sides; in the data active = response below about 60% or above about 140%; inactive = in between;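 note: Galphao activated as the GDP aluminium fluoride complex binding bead-coupled RGS8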
RGS16-Gao: modulators of RGS16 binding to Galphao, primary screen, biochemical, human proteins, multiplexed bead flow cytometry; Regulator of G-protein signaling 16 (Homo sapiens) + Guanine nucleotide-binding protein …; bead-based flow cytometry RGS16-Galphao binding, fluorescence; actives lie on both sides; binding response (% of control), % at 10 µM; 220,000 compounds, 0.38% hits; AID 1441, 2008; call rule not given here;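 note: Galphao activated by GDP with aluminum fluoride before binding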
Target sequence (O15492 whole entry, looked up): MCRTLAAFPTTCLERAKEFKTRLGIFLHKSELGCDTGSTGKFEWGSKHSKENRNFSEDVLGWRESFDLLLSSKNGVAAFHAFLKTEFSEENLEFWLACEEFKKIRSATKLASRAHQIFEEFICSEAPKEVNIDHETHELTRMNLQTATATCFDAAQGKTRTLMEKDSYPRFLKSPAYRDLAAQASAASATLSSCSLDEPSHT
Target sequence (P09471 whole entry, looked up): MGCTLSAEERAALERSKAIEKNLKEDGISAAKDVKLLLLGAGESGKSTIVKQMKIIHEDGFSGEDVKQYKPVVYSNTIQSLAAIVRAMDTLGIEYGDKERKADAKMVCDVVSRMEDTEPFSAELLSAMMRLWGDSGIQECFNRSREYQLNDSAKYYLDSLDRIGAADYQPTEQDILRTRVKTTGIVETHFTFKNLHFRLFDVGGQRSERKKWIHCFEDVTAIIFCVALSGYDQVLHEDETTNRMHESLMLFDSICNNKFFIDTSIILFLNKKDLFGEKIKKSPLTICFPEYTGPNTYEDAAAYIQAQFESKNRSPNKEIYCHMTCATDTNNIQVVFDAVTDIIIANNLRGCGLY
GSH bead fluor: compound fluorescence on glutathione beads, profiling panel, artefact control, biophysical, 488/530 nm, flow cytometry; GSH beads flow cytometry, compound fluorescence 488/530 nm; stronger effect = higher value; fluorescence (KMESF) at 10 µM; 190,000 compounds, 0.25% hits; AID 1776, 2009; in the data active = fluorescence above about 89;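 note: glutathione beads carrying GST-tagged Bcl family fusion proteins plus one bare bead set; values are compound well signal with DMSO vehicle wells as background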
Avidin fluor: green autofluorescence of compounds with avidin beads – biophysical, 488/530 nm, flow cytometry, artefact control, profiling panel. compound fluorescence 488/530 nm; stronger effect = higher value. fluorescence (KMESF) at 10 µM. 220,000 compounds, 0.38% hits; in the data active = fluorescence above about 47
RGS7-Gao reg: RGS7-Galphao binding modulators, primary screen, biochemical, multiplexed bead flow cytometry | Guanine nucleotide-binding protein G(o) subunit alpha (Homo sapiens), P09471 | actives lie on both sides | binding response (% of control), % at 10 µM | 220,000 compounds, 0.35% hits; in the data active = binding response below about 49% or above about 150%; inconclusive = no clear call, values can overlap the other calls; inactive = in between;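 note: fluorescent Galphao held in activated GDP-AlF4 state binding bead-coupled RGS7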
RGS4-Gao reg: modulators of RGS4 binding to Galphao, primary screen, biochemical, multiplexed bead flow cytometry; Guanine nucleotide-binding protein G(o) subunit alpha (Homo sapiens), P09471; AID 1415, 2008; actives lie on both sides; 220,000 compounds, 0.33% hits; binding response (% of control), % at 10 µM; in the data active = binding response below about 49% or above about 150%; inactive = in between;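 note: fluorescent Galphao activated with aluminum fluoride binding bead-coupled RGS4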
Avidin counter: disruption of biotin probe capture by avidin, counter-screen for RGS protein interaction modulators, biochemical, flow cytometry, bead-based; shares compounds with RGS16-Gao; streptavidin beads, fluorescein-biotin binding; inhibition, % at 10 µM; 1,700 tested, under 10 active; AID 1783, 2009;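 active = inhibition above 50%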;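 note: median green fluorescence of gated singlet beads compared with DMSO control wells; 0% = DMSO wells and 100% = complete loss of bead fluorescence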
RGS8-Gao single: RGS8-Galphao binding modulators, confirmation, biochemical, multiplexed bead flow cytometry, single concentration; bead-based flow cytometry RGS8-Galphao binding, fluorescence; actives lie on both sides; binding response (% of control), % at 10 µM; shares compounds with RGS16-Gao; 1,700 compounds, 3% hits; in the data active = binding response below about 72% or above about 130%; inactive = in between;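 note: Galphao activated as GDP AlF4 complex before binding bead RGS8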
RGS7-Gao confirm: RGS7-Galphao binding modulators, confirmation, biochemical, multiplexed bead flow cytometry, single concentration; shares compounds with RGS16-Gao; bead-based flow cytometry RGS7-Galphao binding; actives lie on both sides; response (percent of control binding), % at 10 µM; 1,700 compounds, 7.8% hits; in the data active = response below about 75% or above about 130%; inactive = in between;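 note: fluorescent Galphao activated with GDP and aluminum fluoride binding bead-coupled RGS7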
RGS16-Gao conf: modulators of RGS16-Galphao protein binding, confirmation, biochemical, single concentration, multiplexed bead flow cytometry | AID 1838, 2009 | response (% of control binding), % at 10 µM | bead-based flow cytometry; actives lie on both sides | shares compounds with RGS16-Gao | 1,700 compounds, 4% hits; in the data active = response below about 74% or above about 130%; inactive = in between;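 note: Galphao activated as the GDP aluminium fluoride complex binding bead-coupled RGS16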
RGS4-Gao single: modulators of RGS4-Galphao protein binding, confirmation, biochemical, single concentration, multiplexed bead flow cytometry; shares compounds with RGS16-Gao; actives lie on both sides; binding response (% of control), % at 10 µM; 1,700 compounds, 4% hits; AID 1840, 2009; in the data active = binding response below about 74% or above about 130%; inactive = in between
RGS19-Gao single: regulators of RGS19-Galphao binding, confirmation, biochemical, single point, multiplexed bead flow cytometry; 1,700 compounds, 5% hits; response (percent of control binding), % at 10 µM; shares compounds with RGS16-Gao; bead-based flow cytometry RGS19-Galphao binding; actives lie on both sides; in the data active = response below about 50% or above about 160%; inactive = in between;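 note: 100% = no compound control and 0% = blank background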
* marks the source's active call; other numbers are inactive results. These entries were drawn from the full list.

Results for Cc1cc(-c2csc(N)n2)c(C)n1-c1ccc(Cl)c(Cl)c1 ?
RGS8-Gao reg: 102; RGS16-Gao: 81; GSH bead fluor: 9; Avidin fluor: 6; RGS7-Gao reg: 106; RGS4-Gao reg: 99

What do the screens show for `O=C(COc1ccc(Nc2ccccc2)cc1)OCC(=O)N1CCCCC1`?
RGS8-Gao reg: 100; RGS16-Gao: 114; Avidin fluor: 15; RGS7-Gao reg: inconclusive; RGS4-Gao reg: 115

What do the screens show for `CCCC[n+]1ccn(-c2nc3ccccc3nc2[N-]S(=O)(=O)c2ccccc2)c1`?
RGS8-Gao reg: 101; RGS16-Gao: 172; GSH bead fluor: 40; RGS4-Gao reg: 134; Avidin counter: 0; RGS8-Gao single: 101; RGS7-Gao confirm: 99; RGS16-Gao conf: 102; RGS4-Gao single: 99; RGS19-Gao single: 93

Results for NC(=O)c1ccc(NC(=O)c2ccc(CN3CCOCC3)cc2)cc1 ?
GSH bead fluor: 34; Avidin counter: -2; RGS8-Gao single: 101; RGS7-Gao confirm: 102; RGS16-Gao conf: 101; RGS4-Gao single: 101; RGS19-Gao single: 99

What do the screens show for `CCc1cc(=O)[nH]c(-n2[nH]c(-c3ccccc3)cc2=O)n1`?
RGS8-Gao reg: 102; RGS16-Gao: 104; GSH bead fluor: 13; Avidin fluor: 14; RGS7-Gao reg: 103; RGS4-Gao reg: 101

Results for Cc1nnc(-c2cnn(-c3ccccc3)c2N)n1Cc1cccc(C(F)(F)F)c1 ?
RGS8-Gao reg: 104; RGS16-Gao: 105; GSH bead fluor: 12; Avidin fluor: 17; RGS7-Gao reg: 103; RGS4-Gao reg: 106
